Key:
[1] = target: T1, Serine/threonine-protein kinase 17A (Homo sapiens) (UniProt Q9UEE5); settings: at 10 µM
T1 sequence (whole entry): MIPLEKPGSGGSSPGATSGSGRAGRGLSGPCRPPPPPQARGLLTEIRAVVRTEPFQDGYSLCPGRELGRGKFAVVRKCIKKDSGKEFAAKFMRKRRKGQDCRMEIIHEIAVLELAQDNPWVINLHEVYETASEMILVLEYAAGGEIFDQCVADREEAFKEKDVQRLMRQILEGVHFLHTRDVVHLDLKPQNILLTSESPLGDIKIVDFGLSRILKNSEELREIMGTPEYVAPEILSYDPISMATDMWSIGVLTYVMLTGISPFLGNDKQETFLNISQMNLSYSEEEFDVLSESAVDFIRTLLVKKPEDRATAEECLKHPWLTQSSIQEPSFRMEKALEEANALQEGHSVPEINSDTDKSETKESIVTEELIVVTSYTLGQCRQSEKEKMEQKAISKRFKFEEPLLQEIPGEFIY

[2] = target: T2, Dual specificity tyrosine-phosphorylation-regulated kinase 2 (Homo sapiens) (UniProt Q92630); settings: at 1 µM
T2 sequence (whole entry): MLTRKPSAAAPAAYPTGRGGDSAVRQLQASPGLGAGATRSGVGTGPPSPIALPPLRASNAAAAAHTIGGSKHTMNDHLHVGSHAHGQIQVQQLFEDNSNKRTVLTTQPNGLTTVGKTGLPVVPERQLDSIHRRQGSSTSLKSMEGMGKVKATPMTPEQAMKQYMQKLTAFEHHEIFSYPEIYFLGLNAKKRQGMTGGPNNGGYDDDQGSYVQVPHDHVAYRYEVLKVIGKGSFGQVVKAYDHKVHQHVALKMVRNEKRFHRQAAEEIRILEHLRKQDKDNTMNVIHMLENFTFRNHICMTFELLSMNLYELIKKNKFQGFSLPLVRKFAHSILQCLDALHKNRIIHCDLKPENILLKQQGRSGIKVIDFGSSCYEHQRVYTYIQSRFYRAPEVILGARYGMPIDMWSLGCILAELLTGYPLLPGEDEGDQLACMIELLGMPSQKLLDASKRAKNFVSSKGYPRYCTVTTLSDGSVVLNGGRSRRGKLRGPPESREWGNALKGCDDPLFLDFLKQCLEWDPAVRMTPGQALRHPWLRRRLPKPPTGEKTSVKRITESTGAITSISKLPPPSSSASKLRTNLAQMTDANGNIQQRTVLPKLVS

[3] = target: T2, Dual specificity tyrosine-phosphorylation-regulated kinase 2 (Homo sapiens); settings: at 10 µM
[4] = target: T3, Ephrin type-A receptor 1 (Homo sapiens) (UniProt P21709); settings: at 1 µM
T3 sequence (whole entry): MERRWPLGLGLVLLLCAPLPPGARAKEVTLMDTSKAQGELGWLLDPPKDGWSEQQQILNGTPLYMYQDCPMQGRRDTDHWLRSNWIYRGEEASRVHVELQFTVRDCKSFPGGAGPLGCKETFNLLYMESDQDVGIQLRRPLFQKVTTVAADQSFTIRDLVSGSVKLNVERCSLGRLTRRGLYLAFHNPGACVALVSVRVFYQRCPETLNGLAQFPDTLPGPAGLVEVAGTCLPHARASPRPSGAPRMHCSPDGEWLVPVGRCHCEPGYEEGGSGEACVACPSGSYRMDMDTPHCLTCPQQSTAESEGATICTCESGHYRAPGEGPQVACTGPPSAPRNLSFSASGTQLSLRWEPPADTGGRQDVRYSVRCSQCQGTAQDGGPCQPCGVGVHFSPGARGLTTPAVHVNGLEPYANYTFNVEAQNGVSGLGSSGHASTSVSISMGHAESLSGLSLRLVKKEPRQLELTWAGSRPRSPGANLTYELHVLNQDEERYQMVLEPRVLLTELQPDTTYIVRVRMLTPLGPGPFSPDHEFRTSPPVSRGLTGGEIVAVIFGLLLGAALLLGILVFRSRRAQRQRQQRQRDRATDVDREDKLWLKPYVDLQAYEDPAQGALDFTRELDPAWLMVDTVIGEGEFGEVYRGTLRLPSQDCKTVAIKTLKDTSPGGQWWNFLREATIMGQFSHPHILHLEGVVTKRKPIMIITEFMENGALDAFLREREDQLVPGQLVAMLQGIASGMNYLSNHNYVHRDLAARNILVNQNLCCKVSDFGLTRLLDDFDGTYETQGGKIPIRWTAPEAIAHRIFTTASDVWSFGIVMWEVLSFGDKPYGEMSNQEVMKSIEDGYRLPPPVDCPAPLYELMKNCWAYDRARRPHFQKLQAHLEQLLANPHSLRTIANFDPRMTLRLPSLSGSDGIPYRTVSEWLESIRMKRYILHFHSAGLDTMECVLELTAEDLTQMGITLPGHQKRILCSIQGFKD

[5] = target: T3, Ephrin type-A receptor 1 (Homo sapiens); settings: at 10 µM
[6] = target: Ephrin type-A receptor 2 (Homo sapiens) (UniProt P29317); settings: at 1 µM
[7] = target: Ephrin type-A receptor 2 (Homo sapiens) (UniProt P29317); settings: at 10 µM
[8] = target: T4, Ephrin type-A receptor 3 (Homo sapiens) (UniProt P29320); settings: at 1 µM
T4 sequence (whole entry): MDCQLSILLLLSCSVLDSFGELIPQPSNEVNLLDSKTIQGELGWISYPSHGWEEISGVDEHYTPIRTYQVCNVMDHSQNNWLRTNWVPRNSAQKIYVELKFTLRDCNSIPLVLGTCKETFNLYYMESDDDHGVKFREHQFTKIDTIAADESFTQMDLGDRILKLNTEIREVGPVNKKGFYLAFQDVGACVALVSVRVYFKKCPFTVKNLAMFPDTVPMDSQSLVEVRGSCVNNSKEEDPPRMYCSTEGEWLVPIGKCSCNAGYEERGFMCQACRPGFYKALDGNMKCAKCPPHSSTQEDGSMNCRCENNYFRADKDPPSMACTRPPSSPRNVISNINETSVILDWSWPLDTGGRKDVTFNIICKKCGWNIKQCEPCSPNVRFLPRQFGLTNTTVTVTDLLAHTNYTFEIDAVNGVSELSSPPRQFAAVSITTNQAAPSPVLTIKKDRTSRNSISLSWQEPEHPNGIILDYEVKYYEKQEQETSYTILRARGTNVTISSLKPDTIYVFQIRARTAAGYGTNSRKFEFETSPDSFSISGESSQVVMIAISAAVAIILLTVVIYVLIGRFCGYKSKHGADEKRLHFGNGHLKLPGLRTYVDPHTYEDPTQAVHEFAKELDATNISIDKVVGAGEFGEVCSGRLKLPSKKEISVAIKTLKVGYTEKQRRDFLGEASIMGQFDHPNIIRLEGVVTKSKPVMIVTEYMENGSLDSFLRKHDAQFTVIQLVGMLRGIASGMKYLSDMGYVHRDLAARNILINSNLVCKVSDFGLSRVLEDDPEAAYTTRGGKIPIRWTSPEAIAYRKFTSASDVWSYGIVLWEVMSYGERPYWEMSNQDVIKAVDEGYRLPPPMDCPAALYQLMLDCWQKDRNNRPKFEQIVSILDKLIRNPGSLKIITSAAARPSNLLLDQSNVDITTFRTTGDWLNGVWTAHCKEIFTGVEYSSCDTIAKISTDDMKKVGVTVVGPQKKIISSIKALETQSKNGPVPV

[9] = target: T4, Ephrin type-A receptor 3 (Homo sapiens); settings: at 10 µM
[10] = target: Ephrin type-A receptor 4 (Homo sapiens) (UniProt P54764); settings: at 1 µM
[11] = target: Ephrin type-A receptor 4 (Homo sapiens) (UniProt P54764); settings: at 10 µM
[12] = target: Ephrin type-A receptor 5 (Homo sapiens) (UniProt P54756); settings: at 1 µM
[13] = target: Ephrin type-A receptor 5 (Homo sapiens) (UniProt P54756); settings: at 10 µM
[14] = target: Ephrin type-A receptor 7 (Homo sapiens) (UniProt Q15375); settings: at 1 µM
[15] = target: Ephrin type-A receptor 7 (Homo sapiens) (UniProt Q15375); settings: at 10 µM
[16] = target: T5, Ephrin type-A receptor 8 (Homo sapiens) (UniProt P29322); settings: at 1 µM
T5 sequence (whole entry): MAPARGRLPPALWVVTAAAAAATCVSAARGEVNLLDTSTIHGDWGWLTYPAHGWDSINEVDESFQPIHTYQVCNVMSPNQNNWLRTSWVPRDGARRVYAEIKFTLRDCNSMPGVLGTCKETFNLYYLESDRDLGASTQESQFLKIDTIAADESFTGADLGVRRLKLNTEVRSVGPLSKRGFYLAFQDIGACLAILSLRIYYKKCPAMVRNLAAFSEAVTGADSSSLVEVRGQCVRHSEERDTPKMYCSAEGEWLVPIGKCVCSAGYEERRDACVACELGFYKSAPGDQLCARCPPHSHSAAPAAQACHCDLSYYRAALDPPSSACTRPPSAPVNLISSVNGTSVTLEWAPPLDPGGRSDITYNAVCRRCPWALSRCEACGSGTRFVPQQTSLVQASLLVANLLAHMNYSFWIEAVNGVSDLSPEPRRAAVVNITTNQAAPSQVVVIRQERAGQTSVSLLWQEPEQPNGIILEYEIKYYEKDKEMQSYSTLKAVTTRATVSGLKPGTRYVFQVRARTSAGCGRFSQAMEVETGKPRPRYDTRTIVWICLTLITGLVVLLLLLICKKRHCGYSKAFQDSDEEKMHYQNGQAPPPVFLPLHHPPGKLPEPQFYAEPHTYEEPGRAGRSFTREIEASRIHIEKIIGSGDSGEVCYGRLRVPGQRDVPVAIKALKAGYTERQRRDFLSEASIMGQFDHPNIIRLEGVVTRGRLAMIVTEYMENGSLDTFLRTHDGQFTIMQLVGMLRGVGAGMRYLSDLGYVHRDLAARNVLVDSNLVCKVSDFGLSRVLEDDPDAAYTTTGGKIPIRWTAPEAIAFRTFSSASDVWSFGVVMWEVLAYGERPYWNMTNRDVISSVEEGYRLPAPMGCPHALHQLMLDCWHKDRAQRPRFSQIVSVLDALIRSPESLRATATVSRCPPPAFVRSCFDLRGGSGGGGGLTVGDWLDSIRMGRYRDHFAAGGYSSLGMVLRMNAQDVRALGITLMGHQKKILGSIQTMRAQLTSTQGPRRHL

[17] = target: T5, Ephrin type-A receptor 8 (Homo sapiens); settings: at 10 µM
[18] = target: T6, Ephrin type-B receptor 1 (Homo sapiens) (UniProt P54762); settings: at 1 µM
T6 sequence (whole entry): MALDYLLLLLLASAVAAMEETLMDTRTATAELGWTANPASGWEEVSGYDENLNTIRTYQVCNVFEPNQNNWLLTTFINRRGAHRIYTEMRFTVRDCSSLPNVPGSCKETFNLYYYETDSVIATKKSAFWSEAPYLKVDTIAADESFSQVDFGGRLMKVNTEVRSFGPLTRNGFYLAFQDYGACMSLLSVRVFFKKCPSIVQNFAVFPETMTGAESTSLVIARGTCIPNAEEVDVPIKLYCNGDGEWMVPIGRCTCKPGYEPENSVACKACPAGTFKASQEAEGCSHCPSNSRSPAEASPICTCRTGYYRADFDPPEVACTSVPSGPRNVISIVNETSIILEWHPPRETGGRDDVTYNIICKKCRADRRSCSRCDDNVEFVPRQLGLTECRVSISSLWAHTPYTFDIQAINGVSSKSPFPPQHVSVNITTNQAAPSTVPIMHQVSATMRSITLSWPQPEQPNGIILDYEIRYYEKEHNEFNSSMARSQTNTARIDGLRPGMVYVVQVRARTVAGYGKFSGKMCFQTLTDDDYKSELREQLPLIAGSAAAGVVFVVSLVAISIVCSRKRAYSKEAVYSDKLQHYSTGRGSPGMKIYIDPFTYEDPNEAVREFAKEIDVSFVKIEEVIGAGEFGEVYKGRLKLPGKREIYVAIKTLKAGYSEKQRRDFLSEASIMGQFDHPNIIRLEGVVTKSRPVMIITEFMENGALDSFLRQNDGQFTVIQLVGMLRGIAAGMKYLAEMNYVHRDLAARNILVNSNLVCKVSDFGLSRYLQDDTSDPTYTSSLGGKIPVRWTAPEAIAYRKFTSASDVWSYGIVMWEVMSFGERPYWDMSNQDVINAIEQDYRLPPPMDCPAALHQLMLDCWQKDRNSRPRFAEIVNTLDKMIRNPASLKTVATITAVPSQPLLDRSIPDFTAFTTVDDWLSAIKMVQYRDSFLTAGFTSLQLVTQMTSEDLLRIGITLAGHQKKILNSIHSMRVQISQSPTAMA

Sequence of Ephrin type-A receptor 4 (Homo sapiens) (P54764 whole entry): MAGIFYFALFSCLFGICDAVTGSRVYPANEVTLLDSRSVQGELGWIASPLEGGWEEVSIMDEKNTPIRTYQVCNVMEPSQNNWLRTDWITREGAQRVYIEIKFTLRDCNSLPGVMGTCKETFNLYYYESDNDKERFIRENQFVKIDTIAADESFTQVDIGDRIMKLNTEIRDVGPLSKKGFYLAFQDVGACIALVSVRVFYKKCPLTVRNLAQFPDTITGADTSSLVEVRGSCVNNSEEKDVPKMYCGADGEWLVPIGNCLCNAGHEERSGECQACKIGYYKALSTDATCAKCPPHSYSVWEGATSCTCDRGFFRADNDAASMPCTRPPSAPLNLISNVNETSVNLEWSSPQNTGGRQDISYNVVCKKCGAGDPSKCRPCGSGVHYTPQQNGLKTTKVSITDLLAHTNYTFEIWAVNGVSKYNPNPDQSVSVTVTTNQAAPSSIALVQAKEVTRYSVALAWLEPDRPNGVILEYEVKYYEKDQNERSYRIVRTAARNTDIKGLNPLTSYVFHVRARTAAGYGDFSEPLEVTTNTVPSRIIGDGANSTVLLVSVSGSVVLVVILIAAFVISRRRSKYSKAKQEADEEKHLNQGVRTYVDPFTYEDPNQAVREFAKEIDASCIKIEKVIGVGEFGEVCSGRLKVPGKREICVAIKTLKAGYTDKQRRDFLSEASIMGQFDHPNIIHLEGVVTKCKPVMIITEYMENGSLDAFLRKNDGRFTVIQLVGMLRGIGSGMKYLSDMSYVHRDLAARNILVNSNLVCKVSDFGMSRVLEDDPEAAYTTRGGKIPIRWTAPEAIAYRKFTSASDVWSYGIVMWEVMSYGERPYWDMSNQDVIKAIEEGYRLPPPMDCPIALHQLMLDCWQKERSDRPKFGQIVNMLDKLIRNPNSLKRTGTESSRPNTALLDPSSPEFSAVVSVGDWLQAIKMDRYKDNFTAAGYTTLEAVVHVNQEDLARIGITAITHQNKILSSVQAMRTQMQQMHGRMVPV
Sequence of Ephrin type-A receptor 7 (Homo sapiens) (Q15375 28-998 limits assumed): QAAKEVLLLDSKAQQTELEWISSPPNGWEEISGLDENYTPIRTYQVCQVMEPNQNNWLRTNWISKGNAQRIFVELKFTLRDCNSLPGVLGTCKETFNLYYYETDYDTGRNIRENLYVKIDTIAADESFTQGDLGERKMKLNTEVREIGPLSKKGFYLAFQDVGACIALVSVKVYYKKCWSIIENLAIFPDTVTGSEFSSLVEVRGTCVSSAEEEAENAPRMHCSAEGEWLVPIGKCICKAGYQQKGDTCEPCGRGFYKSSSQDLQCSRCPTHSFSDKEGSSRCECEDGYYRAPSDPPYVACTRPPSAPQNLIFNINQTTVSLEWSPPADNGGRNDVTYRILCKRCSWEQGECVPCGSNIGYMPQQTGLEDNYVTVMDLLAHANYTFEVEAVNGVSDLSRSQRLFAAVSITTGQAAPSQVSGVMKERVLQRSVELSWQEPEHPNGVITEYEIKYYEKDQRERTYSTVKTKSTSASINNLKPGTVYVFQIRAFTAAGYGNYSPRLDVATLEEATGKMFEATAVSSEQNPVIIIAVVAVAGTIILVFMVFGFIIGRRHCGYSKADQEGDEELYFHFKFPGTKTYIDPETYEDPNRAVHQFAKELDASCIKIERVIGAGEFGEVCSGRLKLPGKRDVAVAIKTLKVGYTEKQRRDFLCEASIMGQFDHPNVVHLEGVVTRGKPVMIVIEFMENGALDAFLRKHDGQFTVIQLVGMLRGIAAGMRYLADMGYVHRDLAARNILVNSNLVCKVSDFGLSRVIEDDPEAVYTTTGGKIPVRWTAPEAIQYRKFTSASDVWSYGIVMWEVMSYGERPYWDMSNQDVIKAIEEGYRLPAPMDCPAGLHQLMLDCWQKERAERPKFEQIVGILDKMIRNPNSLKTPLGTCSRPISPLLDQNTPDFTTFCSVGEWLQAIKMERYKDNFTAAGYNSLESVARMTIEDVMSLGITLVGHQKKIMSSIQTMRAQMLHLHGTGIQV
Sequence of Ephrin type-A receptor 2 (Homo sapiens) (P29317 whole entry): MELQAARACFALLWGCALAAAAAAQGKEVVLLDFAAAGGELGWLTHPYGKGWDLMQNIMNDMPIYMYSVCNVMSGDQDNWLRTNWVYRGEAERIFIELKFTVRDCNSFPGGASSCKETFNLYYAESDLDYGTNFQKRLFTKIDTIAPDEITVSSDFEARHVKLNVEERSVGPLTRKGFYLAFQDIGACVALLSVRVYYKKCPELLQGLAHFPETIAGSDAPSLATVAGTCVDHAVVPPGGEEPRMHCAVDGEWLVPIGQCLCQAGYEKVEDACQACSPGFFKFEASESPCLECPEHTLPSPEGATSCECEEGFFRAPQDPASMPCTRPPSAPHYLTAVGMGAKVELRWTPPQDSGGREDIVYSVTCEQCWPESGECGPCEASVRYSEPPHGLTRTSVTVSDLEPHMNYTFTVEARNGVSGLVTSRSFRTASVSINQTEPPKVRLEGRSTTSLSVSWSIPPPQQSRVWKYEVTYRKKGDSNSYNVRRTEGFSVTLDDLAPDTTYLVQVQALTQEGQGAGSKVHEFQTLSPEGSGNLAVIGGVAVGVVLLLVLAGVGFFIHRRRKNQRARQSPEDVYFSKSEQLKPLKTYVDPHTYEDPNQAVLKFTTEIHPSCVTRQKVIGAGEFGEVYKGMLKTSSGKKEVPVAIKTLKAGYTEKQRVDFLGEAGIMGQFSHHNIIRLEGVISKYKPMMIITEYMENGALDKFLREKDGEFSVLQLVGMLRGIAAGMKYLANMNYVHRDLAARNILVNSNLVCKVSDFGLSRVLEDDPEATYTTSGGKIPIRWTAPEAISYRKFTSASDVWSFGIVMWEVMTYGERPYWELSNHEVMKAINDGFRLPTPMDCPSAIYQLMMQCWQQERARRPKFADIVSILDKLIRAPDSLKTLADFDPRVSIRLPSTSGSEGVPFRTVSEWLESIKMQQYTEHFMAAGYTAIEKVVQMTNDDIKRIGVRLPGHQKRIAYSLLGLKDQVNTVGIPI
Sequence of Ephrin type-A receptor 5 (Homo sapiens) (P54756 whole entry): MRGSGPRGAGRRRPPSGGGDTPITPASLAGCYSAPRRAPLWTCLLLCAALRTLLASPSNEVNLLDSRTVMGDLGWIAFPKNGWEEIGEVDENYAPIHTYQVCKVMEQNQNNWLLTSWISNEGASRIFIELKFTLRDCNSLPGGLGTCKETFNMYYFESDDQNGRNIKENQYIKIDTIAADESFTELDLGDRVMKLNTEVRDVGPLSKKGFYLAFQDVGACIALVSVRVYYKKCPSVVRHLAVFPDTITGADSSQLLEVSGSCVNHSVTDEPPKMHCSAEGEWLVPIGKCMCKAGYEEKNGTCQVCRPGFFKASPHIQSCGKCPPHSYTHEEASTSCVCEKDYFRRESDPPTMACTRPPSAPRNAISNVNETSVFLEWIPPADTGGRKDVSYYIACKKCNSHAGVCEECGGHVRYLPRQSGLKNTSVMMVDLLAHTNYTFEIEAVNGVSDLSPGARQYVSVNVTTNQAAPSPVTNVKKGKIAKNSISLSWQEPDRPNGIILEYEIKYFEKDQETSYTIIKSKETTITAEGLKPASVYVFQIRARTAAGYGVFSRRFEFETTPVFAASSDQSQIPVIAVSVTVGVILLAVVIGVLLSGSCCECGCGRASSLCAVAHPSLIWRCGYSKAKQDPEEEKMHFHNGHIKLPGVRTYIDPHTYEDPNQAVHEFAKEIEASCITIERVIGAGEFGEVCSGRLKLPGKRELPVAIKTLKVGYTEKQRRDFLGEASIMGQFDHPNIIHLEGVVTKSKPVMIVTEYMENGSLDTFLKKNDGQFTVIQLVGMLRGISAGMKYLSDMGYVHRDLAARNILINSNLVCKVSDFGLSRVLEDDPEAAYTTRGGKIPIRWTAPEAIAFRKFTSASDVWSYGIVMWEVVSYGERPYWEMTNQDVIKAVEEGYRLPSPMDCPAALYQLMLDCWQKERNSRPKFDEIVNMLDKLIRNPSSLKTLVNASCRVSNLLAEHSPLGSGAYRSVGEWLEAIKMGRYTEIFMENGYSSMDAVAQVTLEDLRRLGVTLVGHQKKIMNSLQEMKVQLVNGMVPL

Compound | residual activity [1] [%] | residual activity [2] [%] | residual activity [3] [%] | residual activity [4] [%] | residual activity [5] [%] | residual activity [6] [%] | residual activity [7] [%] | residual activity [8] [%] | residual activity [9] [%] | residual activity [10] [%] | residual activity [11] [%] | residual activity [12] [%] | residual activity [13] [%] | residual activity [14] [%] | residual activity [15] [%] | residual activity [16] [%] | residual activity [17] [%] | residual activity [18] [%]
Oc1ccc(Nc2nc(-c3ccc(Cl)cc3)cs2)cc1 | 96 | 104 | 93 | 95 | 63 | 88 | 113 | 107 | 111 | 113 | 103 | 112 | 86 | 105 | 102 | 99 | 96 | 108
Oc1c2ccccc2c2c3c(cccc13)N=N2 | 2 | 4 | -5 | 67 | 42 | 88 | 60 | 75 | 48 | 105 | 106 | 115 | 63 | 80 | 41 | 92 | 76 | 91
